Test results: PubChem BioAssay (NCATS)
Records with an inconclusive call do not appear. The source made the active and inactive calls. Calls come from the whole dose curve; as a rule, active = well fitted curve in the direction sought with a large enough effect; inconclusive = small, poorly fitted or top-dose-only effect, or another doubt; inactive = no such curve, though single readings can be large; an effect the other way counts as inactive or inconclusive.

Columns and labels:
[1] = Cell Viability - LYMP2-019 (AID 973); note: nearly all actives have a fitted effect of over 55% in size
Method in brief: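 Luminescent ATP read-out (CellTiter-Glo, 30 min room temperature) served as the viability measure after 24 hr treatment of lymphoblastoid cells at 37 C. Concentration-response data were fitted to the Hill equation for AC50.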

[2] = Cell Viability - LYMP2-021 (AID 974);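 note: compound exposure lasts 24 hours at 37 °C; nearly all actives have a fitted effect of over 55% in size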
Method in brief: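 Plate 2500 lymphoblastoid cells per well and incubate 5 hr at 37 C. Add compounds over a concentration range and incubate 24 hr at 37 C. Add CellTiter-Glo, wait 30 min at room temperature, read luminescence.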

[3] = Cell Viability - LYMP2-023 (AID 975);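 note: cellular ATP measured by luciferase luminescence as viability proxy; nearly all actives have a fitted effect of over 55% in size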
Method in brief: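 2500 cells/well, 5 hr 37 C; cpd 24 hr 37 C; CellTiter-Glo, 30 min RT; luminescence. qHTS conc-response, Hill fit -> AC50. Pos ctrl tetraoctylammonium bromide.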

[4] = Cell Viability - LYMP2-025 (AID 976)
Method in brief: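 Seed 2500 LYMP2-025 cells/well; 5 hr at 37 C; add compound; 24 hr at 37 C; add CellTiter-Glo; 30 min RT; read luminescence. AC50 from Hill-modelled concentration-response.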

[5] = Cell Viability - LYMP2-002 (AID 977)
Method in brief: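 Luminescent ATP readout (CellTiter-Glo, 30 min room temperature) after 24 h compound exposure at 37 C of a human lymphoblastoid line, 2500 cells/well. AC50 values derived by standard Hill fitting of qHTS concentration-response data.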

[6] = Cell Viability - LYMP2-006 (AID 978); note: nearly all actives have a fitted effect of over 60% in size
Method in brief: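 Cells are seeded at 2500 per well and rested 5 hr at 37 C. Compounds are added across a concentration series for 24 hr at 37 C, after which ATP is quantified by luciferase luminescence.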

[7] = Cell Viability - LYMP2-007 (AID 979);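 note: cells exposed to compound for 24 h before reading; nearly all actives have a fitted effect of over 60% in size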
Method in brief: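 Luminescent ATP signal (CellTiter-Glo) serves as the viability read-out after 24 hr compound treatment of lymphoblastoid cells in complete medium at 37 C. Concentration-response data were fitted to the Hill equation to give AC50 values.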

[8] = Cell Viability - LYMP2-008 (AID 980); note: nearly all actives have a fitted effect of over 60% in size
Method in brief: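 qHTS, human lymphoblastoid line, 2500 cells/well; 5 hr preincubation, 24 hr compound, 37 C. CellTiter-Glo ATP luminescence. AC50 via Hill equation. Tetraoctylammonium bromide positive control.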

[9] = Cell Viability - LYMP2-010 (AID 981); note: nearly all actives have a fitted effect of over 55% in size
Method in brief: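 Luminescent ATP signal (CellTiter-Glo) served as the viability read-out. Cells of the human lymphoblastoid line were treated with compound over a concentration range for 24 hours at 37 C, and AC50 values came from Hill-equation modeling.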

[10] = Cell Viability - LYMP2-012 (AID 982)
[11] = Cell Viability - LYMP2-014 (AID 983); note: nearly all actives have a fitted effect of over 50% in size
Method in brief: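 Luminescent ATP signal (CellTiter-Glo, 30 min at room temperature) serves as the viability read-out after 24 hr compound exposure at 37 C. Cells were seeded at 2500 per well and settled 5 hr beforehand.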

[12] = Cell Viability - LYMP2-016 (AID 984); note: nearly all actives have a fitted effect of over 55% in size
Method in brief: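 Cells were seeded at 2500 per well and rested 5 hr before a 24 hr compound exposure at 37 C. Viability was then gauged as cellular ATP by luciferase luminescence, with AC50 values fitted to the Hill equation.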

[13] = Cell Viability - LYMP2-018 (AID 985); note: nearly all actives have a fitted effect of over 50% in size
Method in brief: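 Luminescent ATP signal (CellTiter-Glo, read after 30 min at room temperature) reports viable cells after 24 hr compound treatment at 37 C. Concentration-response data were fitted to the standard Hill equation for AC50.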

[14] = Cell Viability - LYMP2-020 (AID 986); note: nearly all actives have a fitted effect of over 55% in size
Method in brief: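 Luminescent ATP signal (CellTiter-Glo, 30 min at room temperature) is the read-out after 24 h compound treatment of lymphoblastoid cells at 37 C. AC50 values come from Hill-equation fits across concentrations.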

[15] = Cell Viability - LYMP2-022 (AID 987); note: nearly all actives have a fitted effect of over 55% in size
Method in brief: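 qHTS: human lymphoblastoid cells 2500/well; 5 hr 37 C; cpd added; 24 hr 37 C; CellTiter-Glo, 30 min RT; luminescence. AC50 via Hill fit; tetraoctylammonium bromide positive ctrl.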

[16] = Cell Viability - LYMP2-024 (AID 988); note: nearly all actives have a fitted effect of over 60% in size
Method in brief: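 Steps: seed 2500 cells/well, 5 hr 37 C; add compound, 24 hr 37 C; add CellTiter-Glo, 30 min room temperature; read luminescence. AC50 derived by Hill modelling of concentration-dependent ATP loss.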

[17] = Cell Viability - LYMP2-026 (AID 989); note: nearly all actives have a fitted effect of over 50% in size
Method in brief: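 Luminescent ATP signal (CellTiter-Glo, 30 min room temperature) measures viable lymphoblastoid cells after 24 hr compound treatment at 37 C. Decreased ATP reflects acute toxicity; AC50 values come from Hill-equation modeling.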

[18] = Cell Viability - LYMP1-002 - Assay at 24 hr (AID 993)
Method in brief: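 Cells plated 2500/well, 5 hr 37 C; compounds added, 24 hr 37 C; CellTiter-Glo added, 30 min RT; luminescence read. Tetraoctylammonium bromide positive control. Hill-equation AC50.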

[19] = Cell Viability - LYMP1-002 - Assay at 40 hr (AID 994); note: nearly all actives have a fitted effect of over 60% in size
Method in brief: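 Luminescent ATP signal served as the viability readout, with decreases taken as toxicity. Cells were treated with compounds across a concentration range for 40 hours at 37 C, and AC50 values came from standard Hill modeling.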

GB4 = experiment: qHTS profiling for inhibitors of Plasmodium falciparum proliferation (AID 504749); note: nearly all actives have a fitted effect of over 60% in size; settings: P. falciparum in erythrocytes, SYBR Green DNA, 72 h; series mostly up to 12.8 µM
Method in brief: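 Parasite proliferation within erythrocytes, 72 h exposure. Endpoint: SYBR Green I fluorescence after overnight lysis at room temperature. Controls: 0.29 uM artemisinin, DMSO.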

Measured: Potency

Cc1occc(=O)c1O
inactive: [1] | [2] | [3] | [4] | [5] | [6] | [7] | [8] | [9] | [10] | [11] | [12] | [13] | [14] | [15] | [16] | [17] | [18] | [19]

O=C(Cc1cccs1)NC1C(=O)N2C(C(=O)[O-])=C(C[n+]3ccccc3)CSC12 (stereo not given)
inactive: GB4

CC1=CC(=O)CC(C)(C)C1(O)/C=C/C(C)=C\C(=O)O (stereo not given)
inactive: [1] | [2] | [3] | [4] | [5] | [6] | [7] | [8] | [9] | [10] | [11] | [12] | [13] | [14] | [15] | [16] | [17] | [18] | [19]

C[C@@H]1CCC[C@H](C)N1NC(=O)c1ccc(Cl)c(S(N)(=O)=O)c1
inactive: GB4

COS(C)(=O)=O
inactive: [1] | [2] | [3] | [4] | [5] | [6] | [7] | [8] | [9] | [10] | [11] | [12] | [13] | [14] | [15] | [16] | [17] | [18] | [19]

C[N+](C)(C)CC(O)CC(=O)O (stereo not given)
inactive: GB4

C=C(C)[C@H]1CC=C(C)C(=O)C1
inactive: [1] | [2] | [3] | [4] | [5] | [6] | [7] | [8] | [9] | [10] | [11] | [12] | [13] | [14] | [15] | [16] | [17] | [18] | [19]

C=CC(C)(O)CCC=C(C)C (stereo not given)
inactive: [1] | [2] | [3] | [4] | [5] | [6] | [7] | [8] | [9] | [10] | [11] | [12] | [13] | [14] | [15] | [16] | [17] | [18] | [19]

CN1[C@@H]2CC[C@H]1CC(OC(=O)[C@@H](O)c1ccccc1)C2 (stereo not given in full)
inactive: GB4

CN1CCCC[C@@H]1CCN1c2ccccc2Sc2ccc(S(C)=O)cc21 (stereo not given in full)
inactive: GB4
